Compounds with a hit are over-represented: about 19% of the library has one in this group of screens.
HT1080NT lethal: kills 2HG-producing HT-1080-NT fibrosarcoma cells. HT-1080-NT fibrosarcoma viability, CellTiter-Glo ATP luminescence, 48 h. Potency, µM (top dose mostly 46.1 µM), inactives show at the highest dose activity, negative = less viability, usual class: cytotoxic. 1.6% of 360,000 active. AID 686970;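 also: NT is the 2HG producing partner of a matched IDH1 knockdown line; potency is read from the fitted curve at half-maximal effect; 0% = DMSO-treated cells and -100% = media-only wells without cells; nearly all actives have a fitted effect of over 55% in size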
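HT-1080-NT; 750 cells/well; 5% FBS RPMI; 48 h compound, 37 degrees C; CellTiter-Glo luminescence; curve fitting and curve-class assignment.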
IL-1B inflam inh: inflammasome signaling inhibition, IL-1 beta readout | THP-1 LPS/ATP IL-1B secretion, AlphaLISA, 16 h; active compounds read low | activity change, % at 57.5 µM | 4.7% of 360,000 active | AID 743279; in the data active = activity change below about -50%; inconclusive = mostly about -30% to -49%
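Secreted IL-1B measured by AlphaLISA bead assay after 16 h compound exposure of THP-1 cells; compounds (final up to 57.5 uM) added 1 h before LPS (250 ng/mL) and ATP (1.25 mM) stimulation; lower signal means less secretion.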
TDP1 cell CPT: DT40-hTDP1 cell growth loss with CPT; Potency, µM (highest dose often 46.2 µM), for the others: at the top dose activity change, negative = growth inhibition, actives largely listed as inhibitors; 12% of 420,000 active; chicken DT40 Tdp1-/-;hTDP1 cells + 20 nM CPT, ATP luminescence, 48 h; AID 686979; also: potency is read from the fitted curve at half-maximal effect; nearly all actives have a fitted effect of over 55% in size
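Chicken DT40 Tdp1-/- cells stably complemented with human TDP1 were seeded at 400 cells/well in medium containing 20 nM camptothecin, exposed to pin-transferred compounds, and grown at 37 °C for at least 48 hr. Viability was read as ATP luminescence.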
HT1080 IDH1KD tx: HT-1080 IDH1 knockdown cell toxicity (counter line); HT-1080 IDH1 knockdown viability, ATP luminescence, 48 h; Potency, µM (series often up to 46.1 µM), for inactives: top-dose activity, negative = toxicity, most hits filed as cytotoxic; 2% of 360,000 active;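 also: potency is read from the fitted curve at half-maximal effect; 0% = DMSO wells and -100% = cell-free medium wells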
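% activity derives from luminescence (CellTiter-Glo), normalised to DMSO and no-cell wells. HT-1080-IDH1KD cells, 750/well, had 48 h compound exposure at 37 °C.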
TDP1 cell noCPT: qHTS for Inhibitors of human tyrosyl-DNA phosphodiesterase 1 (TDP1): qHTS in cells in absence of CPT | DT40 Tdp1-/- hTDP1 cells, no CPT, ATP luminescence, 48 h | Potency, µM (highest dose often 46.2 µM), for the others: at the top dose activity change, negative = growth inhibition, actives largely listed as inhibitors | 15% of 420,000 active | AID 686978, 2013; also: potency is read from the fitted curve at half-maximal effect; nearly all actives have a fitted effect of over 55% in size
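No-CPT arm: Tdp1-/-;hTDP1 DT40 cells (400/well) plus compounds, incubated ≥48 hr at 37 °C. Readout CellTiter-Glo luminescence.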
Numbers without * were called inactive; ? = inconclusive; nt = not tested or not shown. Unless noted, calls follow the shape of the dose curve; as a rule, active = well fitted curve in the direction sought with a large enough effect; inconclusive = small, poorly fitted or top-dose-only effect, or another doubt; inactive = no such curve, though single readings can be large; an effect the other way counts as inactive or inconclusive. Unless noted, % is scaled to controls: 0 for no effect and ±100 for the full control effect.

SMILES	HT1080NT lethal	IL-1B inflam inh	TDP1 cell CPT	HT1080 IDH1KD tx	TDP1 cell noCPT
COc1cccc(CNC(=O)c2ccc3c(=O)n4nc(Nc5ccccc5)sc4nc3c2)c1	nt	nt	8.2µM*	nt	?
COc1c(/C=N/Nc2ccc([N+](=O)[O-])cc2[N+](=O)[O-])c(C)nn1-c1ccccc1	10%	-4	?	8%	?
COc1ccccc1NC(=O)C1CCCN(S(=O)(=O)c2ccc3[nH]c(=O)ccc3c2)C1 (centres undefined)	6%	25	21µM*	1%	?
CC1(COS(N)(=O)=O)CCCCC1	10%	74	0.46µM*	5%	-19%
Nc1ccc(Sc2nc3ccccc3[nH]2)cc1	4%	-24	6%	3%	2%
Cc1nnc(-c2ccc(Oc3ccc(Br)cc3)c([N+](=O)[O-])c2)o1	-8%	13	?	0%	13µM*
O=C(Nc1ccc(NC(=O)c2ccc(Cl)cc2Cl)cc1)c1ccc2c(c1)OCO2	18%	2	-16%	25%	-11%
CCOc1ccc2oc(C(=O)NNC(=O)c3ccccc3O)c(C)c2c1	?	31	?	-29%	26µM*
COc1ccccc1CNS(=O)(=O)c1ccc(N2CCCC2)cc1Br	-11%	-5	16µM*	-13%	?
O=C(Cc1cccs1)N/N=C\c1ccc([N+](=O)[O-])s1	?	7	8.2µM*	-28%	21µM*
Nc1ccc(C(=O)Nc2ccc(NC(=O)c3ccco3)c(O)c2)cc1	4%	-20	?	1%	16µM*
CCCCCn1cnnc1SCC(=O)c1ccc2c(c1)OCO2	-4%	-18	-23%	17%	?
Cc1n[nH]c(C)c1CCCCOc1ccccc1	-11%	21	?	0%	?
C=Cc1ccc(Cn2c(=O)n(C)c(=O)c3sccc32)cc1	-25%	-27	3.7µM*	?	?
O=C1C(c2ccncc2)=C(O)c2ccccc21	-3%	-11	?	-8%	18µM*
C=CCN1C(=O)[C@@H]2Cc3c([nH]c4ccccc34)C(c3ccc(O)cc3)N2C1=S (some centres undefined)	-25%	-11	?	-7%	16µM*
O=C(NCCn1cc(SCc2ccccc2)c2ccccc21)c1ccccc1F	-24%	-27	21µM*	-19%	?
Cc1c(Cl)cccc1NC(=O)C1NC(=O)CC1c1ccccc1 (centres undefined)	1%	-19	-17%	-3%	?
COc1cccc(N2CCN(C(=O)c3cn(Cc4ccccc4)nc3-c3cccnc3)CC2)c1	5.8µM*	71	2.6µM*	3.3µM*	2.1µM*
CCOc1c(Br)cc(Br)cc1/C=C1\SC(N)=NC1=O	10%	1	0%	3%	4%
CCc1ccc(NC(=O)c2cnc(N3CCN(c4ccccn4)CC3)c3ccccc23)cc1	-1%	-19	7.3µM*	-11%	6.5µM*
C[C@@]12CCC[C@H]1[C@@H]1CC[C@H]3C[C@@H](O)CC[C@]3(C)[C@H]1CC2	nt	nt	-6%	nt	12%
CCn1cc(C(=O)NCc2ccccc2Cl)c(=O)c2cc(S(=O)(=O)N3CCOCC3)ccc21	nt	nt	-20%	nt	-23%
COc1ccccc1NC(=S)NCCC(c1ccccc1)c1ccccc1	-15%	25	?	-7%	?
CCCCN(CCCC)c1nc(-c2ccncc2)nc2ccccc12	19%	0	?	14%	23µM*
Cc1ccc(C)c(CN2C(=O)c3ccccc3S(=O)(=O)c3ccc(C(=O)N4CCN(C)CC4)cc32)c1	-2%	0	0%	2%	-29%
COc1ccc(S(=O)(=O)N2CCN(Cc3ccccc3)CC2)cc1OC	0%	16	-8%	-6%	?
